KB-3-1 tox = qHTS assay for MDR1-selective chemotherapeutics: Primary screen using the parental adenocarcinoma cell KB-3-1; KB-3-1 viability, CellTiter-Glo ATP luminescence, 72 h; Potency, µM (doses to about 46.1 µM), actives largely listed as cytotoxic; actives 1.4% (n = 400,000); AID 1347075, 2019; further: on the % scale 0 is the no-effect control and ±100 the full control effect; nearly all actives have a fitted effect of over 60% in size
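72 h, 37 °C compound treatment of KB-3-1 parental cells; CellTiter-Glo added, 10 min, luminescence read. Data corrected against DMSO-only plates and normalized before curve fitting.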
KB-V1 cytotox = qHTS assay for MDR1-selective chemotherapeutics: Primary screen using the drug-selected MDR subline cells KB-V1; KB-V1 MDR cells viability, CellTiter-Glo, 72 h; Potency, µM (titrated, usually from 46.1 µM), hits mostly cytotoxic; actives 3.4% (n = 400,000); AID 1347076, 2019; further: on the % scale 0 is the no-effect control and ±100 the full control effect; nearly all actives have a fitted effect of over 60% in size
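Cytotoxicity via CellTiter-Glo luminescence after 72 h compound exposure at 37 degrees C. Cells: drug-selected KB-V1 line, DMEM phenol-red free plus 10% FBS. Compounds tested at multiple concentrations; normalized data fitted to concentration-effect curves.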
SW480 rereplic = A quantitative high throughput screen for small molecules that induce DNA re-replication in SW480 colon adenocarcinoma cells | actives 1.8% (n = 340,000) | Potency, µM (titrated, usually from 46.1 µM), for the others: at the highest dose re-replication activation, actives largely listed as activators | SW480 DNA re-replication, Hoechst DNA content imaging, 48 h | AID 624297, 2012; further: % of control where 0% means no effect; nearly all actives have a fitted effect of over 55% in size
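Readout is total intensity of Hoechst-stained nuclei, excited at 405 nm and collected at 500-530 nm. Compound treatment lasted 48 hr at 37 C in 5% CO2 before staining.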
ELG1 repair inh = qHTS screen for small molecules that inhibit ELG1-dependent DNA repair in human embryonic kidney (HEK293T) cells expressing luciferase-tagged ELG1; HEK293T ELG1-luciferase reporter, luminescence, 16 h; DNA damage induced by 5-fluorouridine; Potency, µM (doses to about 46.1 µM), for the others: top-dose activity change, negative = inhibition, usual class: inhibitors; actives 2.3% (n = 330,000); AID 504467, 2011; further: on the % scale 0 is the no-effect control and ±100 the full control effect; nearly all actives have a fitted effect of over 55% in size
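Reporter activity after DNA damage by 5-fluorouridine is monitored. Compound-treated cells incubate 16 hr at 37 °C, then ONE-Glo is added for 30 min before luminescence reading.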
MCF10A rerep = A quantitative high throughput screen for small molecules that induce DNA re-replication in MCF 10a normal breast cells | MCF 10A DNA re-replication, Hoechst nuclear intensity, 48 h | Potency, µM (doses to about 46.1 µM), without a hit: at the top dose activity, positive = re-replication, hits mostly activators | actives 2.9% (n = 350,000); further: % of control where 0% means no effect; nearly all actives have a fitted effect of over 50% in size
ELG1 FLuc counter = qHTS screen for small molecules that inhibit ELG1-dependent DNA repair: Hit Confirmation in Cell-Based Luciferin Assay. shares compounds with ELG1 repair inh. AID 624247, 2012. actives 3% (n = 350). cell-free firefly luciferase luminescence counter-screen, ViewLux. Potency, µM (series often up to 46.1 µM), inactives show top-dose activity change, negative = inhibition, actives largely listed as inhibitors; further: on the % scale 0 is the no-effect control and ±100 the full control effect
ELG1 Luc conf = HTS assay for small molecules that inhibit ELG1-dependent DNA repair in human embryonic kidney (HEK293T) cells expressing luciferase-tagged ELG1: Hit Confirmation; actives 68% (n = 670); Potency, µM (titrated, usually from 46.1 µM), without a hit: top-dose activity change, negative = inhibition, actives largely listed as inhibitors; shares compounds with ELG1 repair inh; HEK293T ELG1-luciferase levels, luminescence; cells co-treated with 5-fluorouridine; further: on the % scale 0 is the no-effect control and ±100 the full control effect; nearly all actives have a fitted effect of over 55% in size
ELG1 MMS Luc = MMS-stimulated human ELG1 repair inhibition, confirmed | HEK293T luciferase-tagged ELG1 level, MMS stimulated | shares compounds with ELG1 repair inh | Potency, µM (series often up to 46.1 µM), inactives show at the highest dose activity change, negative = inhibition, most hits filed as inhibitors | actives 53% (n = 670); further: on the % scale 0 is the no-effect control and ±100 the full control effect; nearly all actives have a fitted effect of over 60% in size
ELG1 5FU viab = qHTS screen for small molecules that inhibit ELG1-dependent DNA repair: Hit Confirmation with 5FU Viability | shares compounds with ELG1 repair inh | cell viability with 5-FU, ELG1-dependent repair | Potency, µM (doses to about 46.1 µM), without a hit: top-dose activity change, negative = viability loss, hits mostly cytotoxic | 670 tested, under 10 active | AID 624250, 2012;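 further: ELG1-luc HEK293T cells cotreated with 5-fluorouridine at 10 µM final; viability measured 16 h after compound addition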
ELG1 MMS cell = qHTS screen for small molecules that inhibit ELG1-dependent DNA repair: Hit Confirmation with MMS Viability; shares compounds with ELG1 repair inh; Cell viability with MMS, ELG1-dependent DNA repair; Potency, µM (highest dose often 46.1 µM), for inactives: at the highest dose activity change, negative = viability loss, actives largely listed as cytotoxic; actives 33% (n = 670); AID 624251, 2012;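 further: ELG1-luc HEK293T cells co-treated with 10 µM MMS; viability read 16 h after compound addition; on the % scale 0 is the no-effect control and ±100 the full control effect; nearly all actives have a fitted effect of over 60% in size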
ELG1 unstim viab = qHTS screen for small molecules that inhibit ELG1-dependent DNA repair: Hit Confirmation with Unstimulated Viability Assay | shares compounds with ELG1 repair inh | cell viability counter-screen, unstimulated, luminescence | Potency, µM (series often up to 45.9 µM), without a hit: at the highest dose activity change, negative = loss of viability, hits mostly cytotoxic | actives 8% (n = 900);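 further: compound exposure lasted 16 hours before reading; on the % scale 0 is the no-effect control and ±100 the full control effect; nearly all actives have a fitted effect of over 55% in size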
FLuc enzyme = qHTS screen for small molecules that inhibit ELG1-dependent DNA repair: Hit Confirmation in Biochemical Luciferin Assay. shares compounds with ELG1 repair inh. purified firefly luciferase, luminescence counter-screen. Potency, µM (titrated, usually from 57.5 µM), for inactives: at the top dose activity, negative = inhibition, actives largely listed as inhibitors. actives 10% (n = 350). AID 624253, 2012; further: on the % scale 0 is the no-effect control and ±100 the full control effect
* hit, by the source's call; i = inactive; ? = inconclusive; nt = not tested or not shown. Rows were chosen to be rich in hits. Some 8.2% of all compounds tested hit in one or more screens of this group. The call rests on the fitted dose curve; in most records, active means well fitted curve in the direction sought with a large enough effect; inconclusive means small, poorly fitted or top-dose-only effect, or another doubt; inactive means no such curve, though single readings can be large; an effect the other way counts as inactive or inconclusive. Potency means the concentration at half of the fitted maximal effect.

SMILES | KB-3-1 tox | KB-V1 cytotox | SW480 rereplic | ELG1 repair inh | MCF10A rerep | ELG1 unstim viab | others
COc1cc(/C=N/NC(=O)Nc2cccc3nsnc23)cc(OC)c1OC | i | i | ? | 2.3µM* | 3.3µM* | ? | ELG1 Luc conf=1.6µM*;ELG1 MMS Luc=?;ELG1 5FU viab=?;ELG1 MMS cell=-10%
CC(=O)c1cccc(OCC(O)CN2CCN(C(=O)c3ccco3)CC2)c1 (stereo not given) | i | i | ? | 10% | -12% | nt
COc1ccc(C(=O)N(Cc2ccco2)Cc2cc3cc(C)ccc3[nH]c2=O)cc1OC | i | i | 10% | nt | 3% | nt
O=C(COc1ccccc1F)Nc1ccc(-c2nc3ccccc3s2)cc1 | nt | nt | nt | nt | nt | -16% | ELG1 FLuc counter=69%;FLuc enzyme=?
COC(=O)C(Cc1ccccc1)NC(=O)CCc1c[nH]c2ccccc12 (stereo not given) | i | i | 0% | -1% | 4% | nt
OC(CN1CCOCC1)c1ccccc1 (stereo not given) | i | i | nt | nt | nt | nt
O=C(Cc1ccccc1F)NCC(c1ccco1)N1CCCCC1 (stereo not given) | i | i | -5% | 0% | 20% | nt
Cc1oc2ncnc(N3CCCCC3)c2c1C(=O)NCC1CCN(Cc2ccc(F)cc2)CC1 | i | i | nt | nt | nt | nt
CCCc1cc(=O)[nH]c(SCC(=O)NC(=O)OCC)n1 | i | i | 1% | 3% | 1% | nt
COc1ccc(OC)c(CN2CCN(CC(=O)Nc3ccccc3C(=O)NC3CC3)CC2)c1 | i | i | 1% | ? | -7% | ? | ELG1 Luc conf=7.1µM*;ELG1 MMS Luc=?;ELG1 5FU viab=?;ELG1 MMS cell=?
